Test results: ChEMBL document CHEMBL3988442, “University of Dundee, Small-Polar-MMV Screening Library” (2021)
About 1,200 (3.2%) of roughly 38,000 compounds showed an effect of 50% or more. The median lay at about -58%. What follows is part of a selection rich in strong results, with near analogues and random picks from the rest.

The compounds below were run on Plasmodium falciparum (assay: Calibr Malaria Delayed Death Assay SOP). Details: concentration 4.99e-06 (unit not given; other assays of the set use mol/L).
Type: functional, organism-based
Parameters: scale not given: in the data most compounds retested in dose-response had high values

| Structure (SMILES) | Percent Effect [%] |
| --- | --- |
| Cc1cc(CN2CCN(c3ccc4nncn4n3)CC2)no1 | -4.981 |
| O=C(O)C(F)(F)F.O=C(c1ccccc1F)N1CCC2(CC1)CC(N1CCCC1)CO2 (configuration not stated) | -57.39 |
| Cn1cc(CNCCc2cccnc2)c(-c2cccnc2)n1 | -43.46 |
| CC(NCC1CCN(CCO)CC1)c1ccc(F)c(Cl)c1 (configuration not stated) | 83.31 |
| COc1ccc(C(=O)C2CCCN(Cc3ccncc3)C2)c(OC)c1 (configuration not stated) | -20.34 |
| Cc1ccoc1C(=O)N1CCO[C@H]2[C@H](OCc3ccncc3)CC[C@@H]21 | -118.2 |
| Cc1cc(C2CCCN(CC(=O)N3CCc4ccccc43)C2)n[nH]1 (configuration not stated) | -86.51 |
| CNC(=O)CCc1cc(C2CCNCC2)nc(C)n1.Cl.Cl | -15.84 |
| COc1cc(CNCc2ccc(C(C)O)cc2)cc2c1OCO2 (configuration not stated) | 7.669 |
| COC(=O)CCC(=O)NCc1cccnc1N1CCc2ccccc2C1 | 58.06 |
| O=C(O)C(F)(F)F.O=C(O)C(F)(F)F.c1cc(CN2CCCC3(COCCN(Cc4c[nH]nn4)C3)C2)cs1 (configuration not stated) | 27.82 |
| Cc1cccc(CN2CCOCC3(CCN(C4CCOCC4)C3)C2)n1.O=C(O)C(F)(F)F.O=C(O)C(F)(F)F.O=C(O)C(F)(F)F (configuration not stated) | 40.9 |
| Cc1cc(N2CCCN(c3ccnc(C)c3)CC2)ccn1 | -92.15 |
| CC(C)n1cnnc1C1CCCN(S(=O)(=O)CC2CCCC2)C1 (configuration not stated) | -66.23 |
| Cc1cc(C)nc(NC2CCC(=O)N(C)C2)n1 (configuration not stated) | -38.75 |
| O=C(c1scc2c1OCCO2)N1CCOC(Cc2ccc(F)cc2)C1 (configuration not stated) | -16.04 |
| CC(c1cccnc1)N(C)S(C)(=O)=O (configuration not stated) | -49.62 |
| O=C(O)c1cc(/C=C/c2ccccc2)ncn1 | -169 |
| Cc1cc(N2CCC(c3ncc[nH]3)CC2)cc(C)n1 | -30.44 |
| CN(Cc1ccco1)C[C@@H]1OC[C@H]2CN(Cc3nccs3)CC[C@H]21.O=C(O)C(F)(F)F.O=C(O)C(F)(F)F | -54.97 |
| COc1ccccc1C1(CNCc2cccc(O)c2)CCOCC1 | 82.33 |
| OC(c1ccccn1)C1CCN(Cc2cc3n(n2)CCCNC3)CC1 (configuration not stated) | -111.2 |

| Structure (SMILES) | Percent Effect [%] |
| --- | --- |
| Cc1cc(C)n(C2CN(CC(=O)N(C)Cc3ccc(C)o3)C2)n1 | -1.347 |
| CN(C)[C@@H]1CO[C@H](CNC(=O)Nc2ccccc2)[C@H]1O | -62.35 |
| Fc1ccc(CN2CCO[C@H]3[C@H](OCC4CCCC4)CC[C@@H]32)cc1.O=C(O)C(F)(F)F | -74.43 |
| C=C(C)CN1CCCC(NS(C)(=O)=O)C1 (configuration not stated) | -112.5 |
| CCc1c(C)sc2ncnc(N3CC[C@@H](N4CCC(O)CC4)[C@H](O)C3)c12 | 74.53 |
| CC(NC(=O)N1CCN(c2cccs2)CC1)c1ccc(C#N)cc1 (configuration not stated) | 61 |
| Cc1ccc(C(C(=O)O)N(C)CCN2CCOCC2)c(F)c1 (configuration not stated) | -35.14 |
| CNC(=O)c1cnc2c(C)csc2c1 | -145.8 |
| Cc1nc(C2CCNCC2)cc(N2CCOc3ccccc3C2)n1 | 46.26 |
| Cc1nn(Cc2ccc(C(=O)NCCCN3CCCC3=O)o2)c(C)c1Br | -82.86 |
| CC1CCCN(CCNC(=O)c2ccn(-c3ccc(F)cc3)n2)C1 (configuration not stated) | 48.64 |
| CCC(CC)CN1CCN(CC(=O)Nc2ccc3nsnc3c2)CC1 | 27.19 |
| Cc1nc(CNC(=O)NC2CCCN(c3ncccn3)C2)cs1 (configuration not stated) | -24.32 |
| FC(F)(F)c1cccc(OC2CCN(Cc3ncc[nH]3)CC2)c1 | -24.7 |
| CCN1CCN(CCNC(=O)c2sc(C(C)C)nc2C)CC1 | -17.43 |
| CC[C@@]1(O)CCN(c2ncc(Cl)cc2F)C[C@H]1O | -98.16 |
| O=C(Cn1ccc2sccc2c1=O)NCCC1=CCCCC1 | -67.23 |
| Cn1cc(CN2C[C@H]3CCC[C@@]3(COCC3CC3)C2)cn1.O=C(O)C(F)(F)F | 51.84 |
| CN(C)c1cc(C(=O)Nc2cccnc2N2CCSCC2)ccn1 | -48.21 |
| CCN(Cc1ccc(S(C)(=O)=O)cc1)Cc1nc(COC)no1 | -129.1 |
| CNc1cc(C)nc(-c2cc(NC3CCNCC3)nc3[nH]ccc23)n1 | -52.32 |
| CCc1cnc(N)nc1NCCn1cc(Cl)cn1 | 54.15 |

| Structure (SMILES) | Percent Effect [%] |
| --- | --- |
| O=C1CC2(CCN(Cc3ccoc3)CC2)CN1Cc1cc(F)cc(F)c1 | 54.75 |
| CNC(=O)[C@@]12CCC3(CCNCC3)[C@@H]1CN(S(C)(=O)=O)C2 | -13.04 |
| NC(=O)C1CCC(NC(=O)COc2ccc(Cl)c(Cl)c2)CC1 (configuration not stated) | 13.16 |
| COc1ccc(CN2CCCC2)cc1Oc1ccc2c(c1)CC(CN)O2 (configuration not stated) | 87.78 |
| CC1CN(C(=O)NCCc2nc(C(C)C)no2)CCO1 (configuration not stated) | -93.77 |
| CCOC(=O)CN(C)Cc1cnc(C)s1 | -144.9 |
| c1cc(N2CCSCC2)ccc1CNc1cncc2nnnn12 | -124.6 |
| Cc1cncc(C2CCCN(CC3CCC3)C2)n1 (configuration not stated) | -16.18 |
| CC[C@H](C)[C@H](N)C(=O)Nc1nc(-c2cnc(N3CCOCC3)nc2)cs1 | -43.38 |
| c1cncc(-c2nc3c(c(NCC4(c5ccncc5)CC4)n2)CCC3)c1 | -35.93 |
| CC(C)N1CCC(CNC(=O)COc2ccc(F)cc2F)C1 (configuration not stated) | 52.83 |
| Cc1cccc(CNC2CCN(CCc3ccncc3)CC2)c1C | 75.22 |
| Cc1nc(CN2CCC(N(C)Cc3noc(C4CC4)n3)C2)oc1C (configuration not stated) | -157.8 |
| COc1ccc(C[C@@H]2CC[C@H](CN(C)C3CCN(C)CC3)O2)cc1 | 49.48 |
| Cc1nn(C)c(C)c1-c1ccnc(N(C)Cc2nc(C(C)C)no2)n1 | 65.96 |
| O=C(COCC1CC1)Nc1ncccc1I | -99.18 |
| Cc1nc(NC2CCN(C(=O)C3CC3)CC2)c2cnn(C)c2n1 | -160.6 |
| COCC(=O)N1CCC(Oc2cccc(C)c2)CC1 | -129.3 |
| Cc1ccc(C)c(S(=O)(=O)N2CCN(C)C3(CCC(=O)N(C)CC3)C2)c1 (configuration not stated) | -116.8 |
| COc1ccc(CCC(=O)N2CCCC(n3cncn3)C2)cc1 (configuration not stated) | -80.83 |
| O=C(NC[C@@H]1CCCO1)c1cccnc1N1CCCC1c1ccccn1 (some centres not stated) | -159.2 |
| CC(CN1CC[C@@H]2CCCC[C@@H]2C1)n1cnc2ccccc21 (some centres not stated) | -12.48 |

| Structure (SMILES) | Percent Effect [%] |
| --- | --- |
| CN1CCCC1CCn1ccnc1-c1nc2ccccc2[nH]1 (configuration not stated) | 72.06 |
| O=C(c1cccc2c1OCO2)N1CCCC(n2ccnc2)C1 (configuration not stated) | -40.58 |
| CC(=O)Nc1ccc(CNCc2cccnc2N(C)C)cc1 | -87.09 |
| CNC(=O)C1CCCN1c1nc(C)c2ccccc2n1 (configuration not stated) | -23.49 |
| C=C(C)CNCC1(O)CCCN(Cc2ccc(F)c(F)c2)C1=O (configuration not stated) | -91.62 |
| CN1CCN(CC(NCc2cccc(O)c2)c2ccccc2)CC1 (configuration not stated) | -102.1 |
| Cc1nnc(SCc2cccc(F)c2)n1CC(N)=O | -112.6 |
| CC(CNS(=O)(=O)CCCC#N)c1ccsc1 (configuration not stated) | -35.87 |
| CN(C)CCCNC(=O)c1nc(Cc2c(Cl)cccc2Cl)no1 | -74.09 |
| CC(C)COC[C@H]1CC[C@H]2[C@H](CCN2C(=O)c2ccncc2F)O1.O=C(O)C(F)(F)F | -129.5 |
| CN(C)[C@H]1CCCCN(Cc2cnc(NCc3ccccc3)nc2)C1 | -25.46 |
| O=C1CC(c2ccc3c(c2)OCO3)c2cnn(C3CCCC3)c2N1 (configuration not stated) | -69.51 |
| Cc1ccccc1CN(Cc1ccc(S(C)(=O)=O)cc1)CC(C)C | -26.42 |
| CC(NCC1(N(C)C)CCOCC1)c1ccc(Cl)cc1 (configuration not stated) | 72.75 |
| CN1CCCc2c1nc1c(c2N)CCC1 | -51.79 |
| CSCc1cc(F)ccc1CNCc1ncc[nH]1 | -2.338 |
| Cc1c(C(=O)NCCCC(N)=O)sc2ccc(F)cc12 | -72.75 |
| Cc1nc(CNC(=O)NC2CCN(c3ncccn3)CC2)cs1 | -218.9 |
| O=C(NCC1CCOCC1)c1cc(-c2ccc3c(c2)CCO3)n[nH]1 | -4.569 |
| Cc1cnn(CC2CN(Cc3nc(-c4ccco4)no3)CCO2)c1 (configuration not stated) | -38.17 |
| Cc1cc(F)ccc1S(=O)(=O)NCC(O)c1cccn1C (configuration not stated) | -27.19 |
